# “And” between values parts separate entries of the source, which are not always exact repeats. Equal entries are not always repeated. About 79,000 compounds went through this panel and 15% of them were active in at least one assay; those are over-represented in the sample as a whole. More than one record can exist for a structure, and the calls need not agree. The source made the active and inactive calls. Rule as the data show it: active = growth inhibition above about 70%; inactive = the rest.
# Columns and labels:
# [1] = NCI Yeast Anticancer Drug Screen. Data for the rad50 strain (AID 155);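 also: 0% = growth of vehicle-only cultures of the same strain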; conditions: S. cerevisiae rad50 strain growth inhibition, stronger effect = higher value
# How it was run: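 Cells are treated with compound, grown, and their growth is then scored against vehicle-only cultures of the same repair-deficient yeast strain.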
# [2] = NCI Yeast Anticancer Drug Screen. Data for the mec2-1 strain (AID 157); conditions: S. cerevisiae mec2-1 strain, stronger effect = higher value
# How it was run: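 Test agents were screened against the mec2-1 yeast strain, with defined DNA repair or cell cycle alteration. Growth was scored as inhibition against vehicle-only controls.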
# [3] = NCI Yeast Anticancer Drug Screen. Data for the sgs1 mgt1 strain (AID 161);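 also: 0% = growth of cultures given vehicle only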; conditions: S. cerevisiae sgs1 mgt1 strain, stronger effect = higher value
# How it was run: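 Inhibition of yeast growth, normalised to vehicle-treated controls, is reported for a strain bearing genetic alterations in DNA damage repair.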
# [4] = NCI Yeast Anticancer Drug Screen. Data for the cln2 rad14 strain (AID 165);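 also: 0% = growth equal to vehicle treated cultures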; conditions: S. cerevisiae cln2 rad14 strain, stronger effect = higher value
# How it was run: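 Growth of compound-exposed yeast (cln2 rad14 genotype) measured and expressed as inhibition relative to vehicle.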
# [5] = NCI Yeast Anticancer Drug Screen. Data for the bub3 strain (AID 167); conditions: S. cerevisiae bub3 mutant strain, stronger effect = higher value
# How it was run: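 Part of a panel of yeast mutants defective in DNA damage repair or cell cycle regulation. Each strain is grown with compound, and inhibition is calculated relative to solvent-treated cultures.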
# [6] = NCI Yeast Anticancer Drug Screen. Data for the mlh1 rad18 strain (AID 175); conditions: S. cerevisiae mlh1 rad18 strain growth inhibition, stronger effect = higher value
# How it was run: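 In this whole-cell yeast screen, a strain with altered DNA damage repair is challenged with compound, and its growth is measured against matched vehicle-treated controls.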
# [7] = at 5.0 µM (retest, dose inferred, filed as 0.5)
# [8] = at 50.0 µM (retest, dose inferred, filed as 5.0)
SMILES,"growth inhibition [1, 7]","growth inhibition [1, 8]",growth inhibition ([1]; at 50.0 µM),"growth inhibition [2, 7]","growth inhibition [2, 8]",growth inhibition ([2]; at 50.0 µM),"growth inhibition [3, 7]","growth inhibition [3, 8]",growth inhibition ([3]; at 50.0 µM),"growth inhibition [4, 7]","growth inhibition [4, 8]",growth inhibition ([4]; at 50.0 µM),"growth inhibition [5, 7]","growth inhibition [5, 8]",growth inhibition ([5]; at 50.0 µM),"growth inhibition [6, 7]","growth inhibition [6, 8]",growth inhibition ([6]; at 50.0 µM)
C#CC(C)(C)OC(=O)Nc1ccccc1,5% (inactive),86% (active),12.6% (inactive) and 89.2% (active),-14% (inactive),62% (inactive),9.3% (inactive) and 43.6% (inactive),-2% (inactive),80% (active),-10.1% (inactive) and 84% (active),0% (inactive),14% (inactive),-53% (inactive) and 2.95% (inactive),-6% (inactive),79% (active),-7.8% (inactive) and 59.4% (inactive),-3% (inactive),80% (active),8.4% (inactive) and 86.7% (active)
O=c1ccn(C2CC(O)C(COC(c3ccccc3)(c3ccccc3)c3ccccc3)O2)c(=O)[nH]1 (centres undefined),1% (inactive) and 22% (inactive),99% (active),49.5% (inactive) and 40.2% (inactive),6% (inactive) and 7% (inactive),100% (active) and 99% (active),98% (active) and 53% (inactive),-1% (inactive),100% (active) and 54% (inactive),42.5% (inactive) and 52.7% (inactive),8% (inactive) and 5% (inactive),99% (active),97.7% (active) and 56% (inactive),7% (inactive) and 1% (inactive),99% (active) and 98% (active),99.5% (active) and 16.2% (inactive),13% (inactive),99% (active) and 98% (active),41.9% (inactive) and 51.7% (inactive)
O=C1C=CC(=O)C(C2OC(=O)C(Br)=C2Br)=C1 (centres undefined),-14% (inactive),18% (inactive),6.95% (inactive),-21% (inactive),-17% (inactive),5.5% (inactive),-18% (inactive),-1% (inactive),-3.45% (inactive),-10% (inactive),-10% (inactive),-17.7% (inactive),-9% (inactive),7% (inactive),13.6% (inactive),-25% (inactive),46% (inactive),12.4% (inactive)
Cc1nc2ccccc2cc1CCl,-113% (inactive),91% (active),82.5% (active),-44% (inactive),46% (inactive),59.5% (inactive),-51% (inactive),91% (active),63.8% (inactive),-47% (inactive),80% (active),70.3% (active),-69% (inactive),76% (active),32.9% (inactive),-122% (inactive),90% (active),69.8% (inactive)
CC(C)(C)CC(C)(C)c1ccc(OCCO)cc1,-2% (inactive),98% (active),-22.7% (inactive) and 99.6% (active),-16% (inactive),99% (active),-11.3% (inactive) and 99.5% (active),-6% (inactive),97% (active),25.9% (inactive) and 99.5% (active),-13% (inactive),99% (active),-49.5% (inactive) and 99.3% (active),-21% (inactive),99% (active),-40.5% (inactive) and 99.5% (active),-5% (inactive),99% (active),-27.9% (inactive) and 99.5% (active)
O=C(c1ccccc1)C(c1ccccc1)C(O)c1ccc([N+](=O)[O-])cc1 (centres undefined),9% (inactive) and 2% (inactive),89% (active) and 99% (active),96% (active) and 98.2% (active),13% (inactive) and -8% (inactive),96% (active) and 99% (active),98.4% (active) and 99.5% (active),6% (inactive) and -14% (inactive),94% (active) and 99% (active),97.1% (active) and 98.8% (active),9% (inactive) and 3% (inactive),96% (active) and 99% (active),94.8% (active) and 99.2% (active),19% (inactive) and 1% (inactive),92% (active) and 99% (active),95.6% (active) and 98.9% (active),11% (inactive) and 6% (inactive),95% (active) and 99% (active),96.7% (active) and 99.5% (active)
Cc1cc(O)c(C(C)C)cc1Cl,5% (inactive),79% (active),53.1% (inactive) and 98.7% (active),4% (inactive),90% (active),41% (inactive) and 98.6% (active),-6% (inactive),38% (inactive),45.5% (inactive) and 99.2% (active),-4% (inactive),48% (inactive),4.75% (inactive) and 79.6% (active),-4% (inactive),98% (active),13.2% (inactive) and 97.5% (active),7% (inactive),84% (active),26.8% (inactive) and 98.8% (active)
O=C1C(Cl)=C(Cl)C(Cl)(Cl)C(Cl)=C1Cl,24% (inactive) and 61% (inactive),99% (active),60.4% (inactive) and 64.4% (inactive),24% (inactive) and 42% (inactive),100% (active),99.2% (active) and 52.9% (inactive),18% (inactive) and 69% (inactive),99% (active),97.7% (active) and 66.2% (inactive),19% (inactive) and 13% (inactive),99% (active) and 98% (active),98.7% (active) and -4.55% (inactive),22% (inactive) and 19% (inactive),99% (active) and 100% (active),98.8% (active) and 55.9% (inactive),37% (inactive) and 50% (inactive),99% (active),98.1% (active) and 70.8% (active)
